Experimental data published in PubChem BioAssay AID1159580 (chemical genetic matrix, 2015).
Screen size: about 5,500 compounds; about 2,000 (36%) were called active. About 18% were inconclusive and are not listed. Rule as the data show it: active = normalized growth mostly below about 0.91 (no sharp cut-off); inconclusive = no clear call, values can overlap the other calls; inactive = mostly above about 0.92. The list shows a part of the results.

Test: chemical genetic growth profiling, strain panel (AID 1159580);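 also: tested at 20 µM; growth read once vehicle control cultures reached saturation at 30 °C; 1 = growth at the plate median or of vehicle wells; lower values mean less growth of the strain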
Details: S. cerevisiae deletion strains, growth OD

Measured: normalized growth

CC1(C)CC[C@@]2(C(=O)O)C(C1)C1=CCC3[C@@]4(C)CC[C@H](O)C(C)(C)C4CC[C@@]3(C)[C@]1(C)C[C@@H]2O (stereo not given in full)
active: locus YDL101C, strain DUN1, active compounds read low 0.827 | locus YDR137W, strain rgp1, active compounds read low 0.828 | locus YGL086W, strain mad1, active compounds read low 1.22 [resistant] | locus YIR030C, strain dcg1, active compounds read low 1.1 [resistant] | locus YKL009W, strain mrt4, active compounds read low 1.16 [resistant] | locus YKL068W, active compounds read low 1.19 [resistant] | locus YKL085W, strain MDH1 (second series), active compounds read low 1.24 [resistant] | locus YKL085W, strain MDH1, active compounds read low 1.24 [resistant] | locus YLR418C, strain cdc73, active compounds read low 1.19 [resistant]
inactive: locus YAL013W, strain DEP1, active compounds read low 1.02 | locus YAL021C, strain ccr4, active compounds read low 1.01 | locus YAL026C, strain drs2, active compounds read low 1.01 | locus YAL030W, strain snc1, active compounds read low 1.01 | locus YBL061C, strain skt5, active compounds read low 1.03 | locus YBR009C, strain hhf1, active compounds read low 1.01 | locus YBR021W, strain FUR4, active compounds read low 0.996 | locus YBR023C, strain chs3, active compounds read low 1.02 | locus YBR171W, strain sec66, active compounds read low 1.02 | locus YBR229C, strain ROT2, active compounds read low 1.03 | locus YBR231C, strain swc5, active compounds read low 1.03 | locus YBR279W, strain paf1, active compounds read low 1.02 | locus YCL011C, strain gbp2, active compounds read low 1.02 | locus YCL016C, strain dcc1, active compounds read low 1.02 | locus YCL029C, strain bik1, active compounds read low 0.992 | locus YCL061C, strain MRC1, active compounds read low 1.01 | locus YCL069W, strain vba3, active compounds read low 1.01 | locus YCR088W, strain abp1, active compounds read low 1.01 | locus YDL005C, strain med2, active compounds read low 1.01 | locus YDL035C, strain GPR1, active compounds read low 1 | locus YDL040C, strain nat1, active compounds read low 1.02 | locus YDL074C, strain BRE1, active compounds read low 1 | locus YDL185W, strain tfp1, active compounds read low 1.02 | locus YDL192W, strain arf1, active compounds read low 1.05 | locus YDR001C, strain nth1, active compounds read low 1.01 | locus YDR069C, strain doa4, active compounds read low 1.05 | locus YDR101C, strain arx1, active compounds read low 1.02 | locus YDR150W, strain NUM1, active compounds read low 1.03 | locus YDR159W, strain sac3, active compounds read low 0.953 | locus YDR162C, strain NBP2, active compounds read low 1.01 | locus YDR195W, strain ref2 0.952 | locus YDR297W, strain sur2, active compounds read low 1.01 | locus YDR318W, strain mcm21, active compounds read low 1.03 | locus YDR334W, strain swr1, active compounds read low 1.01 | locus YDR335W, strain msn5, active compounds read low 1.02 | locus YDR388W, active compounds read low 1.03 | locus YDR392W, strain spt3, active compounds read low 1.01 | locus YDR502C, strain sam2, active compounds read low 1.05 | locus YEL003W, strain gim4, active compounds read low 1.03 | locus YEL037C, strain rad23, active compounds read low 1.02 | locus YEL061C, strain CIN8 (second series), active compounds read low 1.02 | locus YEL061C, strain CIN8, active compounds read low 1.02 | locus YER015W, strain faa2, active compounds read low 1.03 | locus YER016W, strain bim1, active compounds read low 1 | locus YER110C, active compounds read low 1.03 | locus YER111C, strain swi4, active compounds read low 1.01 | locus YER155C, strain BEM2 (second series), active compounds read low 1 | locus YER155C, strain BEM2, active compounds read low 1.03 | locus YER167W, strain BCK2, active compounds read low 1.04 | locus YFR010W, strain ubp6, active compounds read low 1.04 | locus YGL078C, strain dbp3, active compounds read low 1.03 | locus YGL167C, strain pmr1, active compounds read low 1.01 | locus YGL173C, strain kem1, active compounds read low 1.01 | locus YGL227W, strain vid30, active compounds read low 1.01 | locus YGL240W, strain doc1, active compounds read low 1 | locus YGL248W, strain PDE1, active compounds read low 1.02 | locus YGL253W, strain hxk2, active compounds read low 1.02 | locus YGR078C, strain PAC10, active compounds read low 1.05 | locus YGR135W, strain pre9, active compounds read low 1.05 | locus YGR252W, strain gcn5, active compounds read low 1.07 | locus YHR013C, strain ard1, active compounds read low 1.1 | locus YHR027C, strain rpn1, active compounds read low 1.02 | locus YHR030C, strain SLT2, active compounds read low 1.04 | locus YHR079C, strain IRE1 (second series), active compounds read low 1.01 | locus YHR094C, strain hxt1, active compounds read low 1.02 | locus YHR129C, strain ARP1, active compounds read low 1.04 | locus YHR142W, strain chs7, active compounds read low 1.03 | locus YHR200W, strain rpn10, active compounds read low 1.04 | locus YIL066C, strain RNR3, active compounds read low 1.05 | locus YIL073C, strain SPO22, active compounds read low 1.15 | locus YIL125W, strain kgd1, active compounds read low 1.02 | locus YJL092W, strain hpr5, active compounds read low 1.01 | locus YJL095W, strain BCK1 (second series), active compounds read low 1.01 | locus YJL095W, strain BCK1, active compounds read low 0.973 | locus YJL115W, strain asf1, active compounds read low 1.02 | locus YJL129C, strain trk1, active compounds read low 1.02 | locus YJL134W, strain LCB3, active compounds read low 1.02 | locus YJL154C, strain vps35, active compounds read low 1 | locus YJL164C, strain tpk1, active compounds read low 1.03 | locus YJL166W, strain qcr8, active compounds read low 1.01 | locus YJL168C, strain set2, active compounds read low 1.04 | locus YJL187C, strain SWE1 (second series), active compounds read low 1.02 | locus YJL187C, strain SWE1, active compounds read low 1.01 | locus YJR043C, strain POL32, active compounds read low 1.02 | locus YKL160W, strain elf1, active compounds read low 0.995 | locus YKL190W, strain CNB1, active compounds read low 1.03 | locus YKR001C, strain vps1, active compounds read low 1.03 | locus YKR026C, strain gcn3, active compounds read low 0.988 | locus YKR091W, strain srl3, active compounds read low 1.01 | locus YLL001W, strain dnm1, active compounds read low 1.02 | locus YLL026W, active compounds read low 1.01 | locus YLL041C, strain sdh2, active compounds read low 1.01 | locus YLR027C, strain aat2, active compounds read low 1.02 | locus YLR039C, strain RIC1, active compounds read low 0.866 | locus YLR058C, strain SHM2, active compounds read low 1.03 | locus YLR102C, strain apc9, active compounds read low 1.02 | locus YLR221C, strain rsa3, active compounds read low 1.02 | locus YLR258W, strain gsy2, active compounds read low 1.01 | locus YLR262C, strain YPT6 (second series), active compounds read low 0.871 | locus YLR262C, strain YPT6, active compounds read low 0.827 | locus YLR268W, strain sec22, active compounds read low 1.01 | locus YLR320W, strain mms22, active compounds read low 1.02 | locus YLR330W, strain CHS5, active compounds read low 1.03 | locus YLR342W, strain FKS1 (second series), active compounds read low 0.97 | locus YLR342W, strain FKS1, active compounds read low 1.02 | locus YLR357W, strain rsc2, active compounds read low 1 | locus YLR370C, strain arc18, active compounds read low 1.02 | locus YLR371W, strain rom2, active compounds read low 1.01 | locus YLR384C, strain iki3, active compounds read low 1.02 | locus YML016C, strain PPZ1, active compounds read low 1.03 | locus YML032C, strain rad52, active compounds read low 1.02 | locus YML120C, strain ndi1, active compounds read low 1.02 | locus YML124C, strain tub3, active compounds read low 1.05 | locus YMR058W, strain fet3, active compounds read low 1.03 | locus YMR078C, strain ctf18, active compounds read low 1.03 | locus YMR125W, strain sto1, active compounds read low 1.03 | locus YMR129W, active compounds read low 1.02 | locus YMR205C, strain PFK2, active compounds read low 0.984 | locus YMR223W, strain ubp8, active compounds read low 1.01 | locus YMR231W, strain pep5, active compounds read low 1.01 | locus YMR307W, strain GAS1, active compounds read low 0.909 | locus YNL067W, strain RPL9B, active compounds read low 1.02 | locus YNL071W, strain lat1, active compounds read low 1.01 | locus YNL128W, strain TEP1, active compounds read low 0.874 | locus YNL153C, strain GIM3, active compounds read low 1.02 | locus YNL209W, strain ssb2, active compounds read low 1.03 | locus YNL233W, strain BNI4, active compounds read low 1.03 | locus YNL248C, strain rpa49, active compounds read low 1.01 | locus YNL250W, strain rad50, active compounds read low 1.04 | locus YNL271C, strain bni1, active compounds read low 1.02 | locus YNL298W, strain CLA4, active compounds read low 1.02 | locus YNL307C, strain MCK1, active compounds read low 1.05 | locus YNL322C, strain KRE1 (second series), active compounds read low 0.998 | locus YNR049C, strain mso1, active compounds read low 1.01 | locus YNR052C, strain pop2, active compounds read low 1.03 | locus YOL006C, strain TOP1, active compounds read low 1.17 | locus YOL012C, strain htz1 1.06 | locus YOL147C, strain pex11, active compounds read low 1.03 | locus YOR001W, strain rrp6, active compounds read low 1 | locus YOR061W, strain CKA2, active compounds read low 1 | locus YOR069W, strain VPS5, active compounds read low 1.01 | locus YOR070C, strain gyp1, active compounds read low 1.03 | locus YOR080W, strain dia2, active compounds read low 1.01 | locus YOR083W, strain WHI5, active compounds read low 0.996 | locus YOR106W, strain vam3, active compounds read low 1 | locus YOR136W, strain idh2, active compounds read low 1.04 | locus YOR144C, strain elg1, active compounds read low 1.03 | locus YOR184W, strain ser1, active compounds read low 1 | locus YOR265W, strain rbl2, active compounds read low 1.03 | locus YOR270C, strain vph1, active compounds read low 1.11 | locus YOR290C, strain snf2, active compounds read low 0.991 | locus YOR316C, strain cot1, active compounds read low 1.03 | locus YPL051W, strain arl3, active compounds read low 0.99 | locus YPL078C, strain atp4, active compounds read low 1.02 | locus YPL106C, strain sse1, active compounds read low 1.03 | locus YPL240C, strain hsp82, active compounds read low 1.01 | locus YPR119W, strain clb2, active compounds read low 1.03 | locus YPR141C, strain kar3, active compounds read low 1.05 | locus YPR163C, strain tif3, active compounds read low 1.05 | locus YPR167C, strain met16, active compounds read low 1.04 | strain wtn01, active compounds read low 1.05
